# Measurements published in ChEMBL document CHEMBL5606460, “ASAP - DENV-2 NS2B-NS3 protease fluorescence single point” (2024).
# Hit rate of the full screen: of about 2,000 compounds, about 110 (5.5%) showed an effect of 50% or more. Many of the other results were omitted from the sample, so strong results are more common in it than they were.
# Target: Genome polyprotein (dengue virus type 2) (UniProt P29990)
# [1] = Thailand/16681/1984, Concentration 25.0 uM, Number of replicates 1.0
smiles,measurement,setting,value
Cc1cc(CO)c2cccc(Cc3cccc(C(=O)Nc4cc(C)on4)c3)c2n1,inhibition,"Thailand/16681/1984, Concentration 49.95 uM, Number of replicates 2.0, Standard deviation 1.544383261062021 %",29.6%
same,inhibition,"Thailand/16681/1984, Concentration 99.9 uM, Number of replicates 2.0, Standard deviation 16.942938692438737 %",63.9%
COc1ccc(-c2cc(NC(=O)C3CCN(c4ccc(C=O)cc4)CC3)[nH]n2)cc1,inhibition,[1],0.343%
c1cnc2c(C3CCN(Cc4cscn4)CC3)c[nH]c2c1,inhibition,"Thailand/16681/1984, Concentration 49.5 uM, Number of replicates 2.0, Standard deviation 1.714470745737797 %",-3.42%
same,inhibition,"Thailand/16681/1984, Concentration 99.01 uM, Number of replicates 2.0, Standard deviation 2.482934234636928 %",-3.54%
same,inhibition,"Thailand/16681/1984, Concentration 198.0 uM, Number of replicates 2.0, Standard deviation 1.6201369950511377 %",-3.14%
C[C@@H](Cc1ccc(O)cc1)NC(=O)C1CCN(c2ccc(C=O)cc2)CC1,inhibition,[1],12.7%
Cc1cc(CO)c2cccc(CC(=O)N3CC4(CCCOC4)C3)c2n1,inhibition,"Thailand/16681/1984, Concentration 49.95 uM, Number of replicates 2.0, Standard deviation 0.772673116128399 %",-6.59%
same,inhibition,"Thailand/16681/1984, Concentration 99.9 uM, Number of replicates 2.0, Standard deviation 1.1105448445025274 %",-6.27%
CC(C)(CO)NC(=O)c1cc(Cl)cc(NC(=O)c2cc(-c3ccc(Cl)cc3)n[nH]2)c1,inhibition,"Thailand/16681/1984, Concentration 49.5 uM, Number of replicates 2.0, Standard deviation 0.12694171370832513 %",1.06%
same,inhibition,"Thailand/16681/1984, Concentration 99.01 uM, Number of replicates 2.0, Standard deviation 0.3683389265193805 %",1.45%
same,inhibition,"Thailand/16681/1984, Concentration 198.0 uM, Number of replicates 2.0, Standard deviation 0.21850629000727306 %",2.52%
Cc1cc(CO)c2cccc(C[C@H](NC(=O)C(=O)c3ccco3)C(=O)O)c2n1,inhibition,"Thailand/16681/1984, Concentration 49.95 uM, Number of replicates 2.0, Standard deviation 2.1984135254678594 %",1.13%
same,inhibition,"Thailand/16681/1984, Concentration 99.9 uM, Number of replicates 2.0, Standard deviation 0.8113996635889369 %",5.56%
c1ccc2c(CN3CCC(c4c[nH]c5cccnc45)CC3)n[nH]c2c1,inhibition,"Thailand/16681/1984, Concentration 49.5 uM, Number of replicates 2.0, Standard deviation 0.8795107409501791 %",2.18%
same,inhibition,"Thailand/16681/1984, Concentration 99.01 uM, Number of replicates 2.0, Standard deviation 0.8626664157680123 %",3.05%
same,inhibition,"Thailand/16681/1984, Concentration 198.0 uM, Number of replicates 2.0, Standard deviation 1.2603111418750788 %",5.34%
Cc1cc(CO)c2cccc(C[C@H](NC(=O)C[C@H]3CCCN3)C(=O)O)c2n1,inhibition,"Thailand/16681/1984, Concentration 49.95 uM, Number of replicates 2.0, Standard deviation 0.0013512279632592627 %",3.5%
same,inhibition,"Thailand/16681/1984, Concentration 99.9 uM, Number of replicates 2.0, Standard deviation 1.378906641613337 %",9%
Cc1cnccc1NC(=O)c1cc(C2CCC2)n(C)c1C,inhibition,"Thailand/16681/1984, Concentration 49.5 uM, Number of replicates 2.0, Standard deviation 0.7067686370209446 %",0.618%
same,inhibition,"Thailand/16681/1984, Concentration 99.01 uM, Number of replicates 2.0, Standard deviation 0.7459418989288495 %",1.95%
same,inhibition,"Thailand/16681/1984, Concentration 198.0 uM, Number of replicates 2.0, Standard deviation 0.11875700646175207 %",4.33%
N#Cc1cccc(-c2nc3c(C(=O)Nc4cccnc4)cc(Cl)cc3[nH]2)c1,inhibition,"Thailand/16681/1984, Concentration 99.5 uM, Number of replicates 2.0, Standard deviation 0.04165727071859149 %",7.45%
same,inhibition,"Thailand/16681/1984, Concentration 295.6 uM, Number of replicates 2.0, Standard deviation 4.418006643102565 %",20.3%
N#Cc1cccc(-c2nc3c(C(=O)Nc4ccccc4)cc(Cl)cc3[nH]2)c1,inhibition,"Thailand/16681/1984, Concentration 99.5 uM, Number of replicates 2.0, Standard deviation 7.963520922762683 %",14.4%
same,inhibition,"Thailand/16681/1984, Concentration 295.6 uM, Number of replicates 2.0, Standard deviation 58.7613445679075 %",56.6%
N#Cc1cccc(-c2nc3c(C(=O)NCc4cccnc4)cc(Cl)cc3[nH]2)c1,inhibition,"Thailand/16681/1984, Concentration 99.5 uM, Number of replicates 2.0, Standard deviation 2.321247122631555 %",6.57%
same,inhibition,"Thailand/16681/1984, Concentration 295.6 uM, Number of replicates 2.0, Standard deviation 6.98688470817418 %",38.2%
CCc1ccc(-c2nc3c(C(=O)Nc4ccc5c(c4)CNC5)cc(Cl)cc3[nH]2)cc1,inhibition,"Thailand/16681/1984, Concentration 99.5 uM, Number of replicates 2.0, Standard deviation 0.07636874080258764 %",91.5%
same,inhibition,"Thailand/16681/1984, Concentration 295.6 uM, Number of replicates 2.0, Standard deviation 0.5542721932424032 %",83.9%
N#Cc1cccc(-c2nc3c(C(=O)NCc4ccccc4)cc(Cl)cc3[nH]2)c1,inhibition,"Thailand/16681/1984, Concentration 99.5 uM, Number of replicates 2.0, Standard deviation 0.16663009439873022 %",-4.99%
same,inhibition,"Thailand/16681/1984, Concentration 295.6 uM, Number of replicates 2.0, Standard deviation 26.28702583112172 %",8.64%
CC(C)NC(=O)[C@H](Nc1ccc2c(c1)CNC2)c1cc(Cl)cc2[nH]c(-c3ccccc3)nc12,inhibition,"Thailand/16681/1984, Concentration 99.5 uM, Number of replicates 2.0, Standard deviation 1.6408381783405366 %",91.5%
same,inhibition,"Thailand/16681/1984, Concentration 295.6 uM, Number of replicates 2.0, Standard deviation 0.018514941963441705 %",97.4%
O=C(Nc1ccc2c(c1)CNC2)c1cc(Cl)cc2[nH]c(-c3cc(C4CC4)[nH]n3)nc12,inhibition,"Thailand/16681/1984, Concentration 99.5 uM, Number of replicates 2.0, Standard deviation 0.13306805316732315 %",94.6%
same,inhibition,"Thailand/16681/1984, Concentration 295.6 uM, Number of replicates 2.0, Standard deviation 0.23606011523727233 %",88.6%
CCc1ccc(-c2ccccc2C(=O)Nc2cnn(C)c2)c(F)c1,inhibition,"Thailand/16681/1984, Concentration 49.5 uM, Number of replicates 2.0, Standard deviation 0.8455770066617545 %",-0.985%
same,inhibition,"Thailand/16681/1984, Concentration 99.01 uM, Number of replicates 2.0, Standard deviation 1.2261793384720772 %",-0.538%
same,inhibition,"Thailand/16681/1984, Concentration 198.0 uM, Number of replicates 2.0, Standard deviation 2.01798052784263 %",0.736%
N#Cc1cccc(-c2nc3c(C(=O)Nc4ccncc4)cc(Cl)cc3[nH]2)c1,inhibition,"Thailand/16681/1984, Concentration 99.5 uM, Number of replicates 2.0, Standard deviation 0.8007493235576281 %",6.92%
same,inhibition,"Thailand/16681/1984, Concentration 295.6 uM, Number of replicates 2.0, Standard deviation 3.318711635404566 %",36.2%
